Assay results published in PubChem BioAssay (EPA / NIEHS).
Activity calls are given as the source filed them. How the source made its calls: active means hit-call score of the fitted dose curve at least 0.9, where 1 is the maximum; inactive means score below 0.9.

How the values were obtained:
[1] = biological target: Transcription factor E2F1 (Homo sapiens) (UniProt Q01094); experiment: ATG_E2F_CIS: Attagene CIS-FACTORIAL HepG2 Assay for human E2F Transcription Factor 1 (AID 2282935); conditions: HepG2 Attagene cis-reporter, E2F reporter RNA transcripts; actives raise or lower the signal
Sequence of Transcription factor E2F1 (Homo sapiens) (Q01094 whole entry, looked up): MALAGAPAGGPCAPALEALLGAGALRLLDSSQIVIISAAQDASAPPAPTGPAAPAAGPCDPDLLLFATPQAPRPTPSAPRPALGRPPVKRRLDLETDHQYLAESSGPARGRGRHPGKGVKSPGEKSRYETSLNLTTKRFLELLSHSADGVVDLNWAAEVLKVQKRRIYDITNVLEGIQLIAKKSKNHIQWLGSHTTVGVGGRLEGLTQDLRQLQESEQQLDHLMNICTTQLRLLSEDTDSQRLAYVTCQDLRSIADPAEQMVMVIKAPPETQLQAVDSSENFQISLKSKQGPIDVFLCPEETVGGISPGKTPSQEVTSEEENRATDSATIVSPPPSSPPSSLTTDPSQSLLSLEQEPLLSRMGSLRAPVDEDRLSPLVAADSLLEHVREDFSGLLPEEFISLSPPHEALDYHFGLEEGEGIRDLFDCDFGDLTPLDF
Procedure, shortened: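 Endogenous E2F1 activity read through cis-promoter reporter units transfected into HepG2. After 24 h compound treatment, reporter mRNA measured by RT-PCR, HpaI digestion and capillary electrophoresis. Bidirectional fit versus DMSO.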

[2] = ATG_E_Box_CIS: Attagene CIS-FACTORIAL HepG2 Assay for human Enhancer Box (E-box) (AID 2282936); conditions: HepG2 E-box cis-reporter transcription, actives raise or lower the signal
Procedure, shortened: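 HepG2 cells transiently transfected with multiplexed cis-element reporter units, dosed 24 h; reporter mRNA quantified by RT-PCR, 6-FAM labelling, HpaI digestion and capillary electrophoresis. E-box (USF1) signal fitted bidirectionally vs DMSO.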

[3] = ATG_M_61_CIS: Attagene CIS-FACTORIAL HepG2 Assay for M61 Transcription Factor (Internal Marker) (AID 2282937); conditions: HepG2 Attagene CIS-FACTORIAL M61 internal marker reporter; actives raise or lower the signal
Procedure, shortened: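 Using transiently transfected HepG2 liver cells, reporter transcript levels were assessed 24 h post-dosing by RT-PCR and capillary electrophoresis. Changes in either direction were fitted relative to DMSO controls.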

[4] = ATG_EGR_CIS: Attagene CIS-FACTORIAL HepG2 Assay for human Early Growth Response 1 (EGR1) (AID 2282938); conditions: HepG2 Attagene CIS-FACTORIAL EGR reporter mRNA; actives raise or lower the signal
Procedure, shortened: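 Fluorescent capillary-electrophoresis signal of reporter cDNA fragments serves as read-out. HepG2 cells bear transiently transfected cis-promoter reporter units and are exposed 24 h; gain- or loss-of-signal is fitted against DMSO.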

[5] = ATG_M_19_CIS: Attagene CIS-FACTORIAL HepG2 Assay for M19 Transcription Factor (Internal Marker) (AID 2282939); conditions: HepG2 Attagene CIS-FACTORIAL M19 internal marker reporter; actives raise or lower the signal
Procedure, shortened: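 Readout: fluorescent reporter-transcript fragments by capillary electrophoresis after RT-PCR. Human HepG2 liver cells carried transfected MRTU constructs reporting endogenous transcription-factor activity; exposure 24 h. Gain or loss of signal fitted relative to DMSO.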

[6] = ATG_ERE_CIS: Attagene CIS-FACTORIAL HepG2 Assay for Estrogen Response Element (ERE) (AID 2282940); conditions: HepG2 ERE cis-reporter, Attagene RNA transcript; actives raise or lower the signal
Procedure, shortened: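 Readout: reporter mRNA induction by RT-PCR, FAM-labelled primer extension, HpaI digestion and capillary electrophoresis, 24 h after dosing transfected HepG2 cells. Endogenous transcription factors act on cis-element-regulated reporters. Gain or loss fitted against DMSO.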

[7] = ATG_Ets_CIS: Attagene CIS-FACTORIAL HepG2 Assay for human Erythroblast Transformation Specific (ETS) (AID 2282941); conditions: HepG2 ETS cis-reporter transcription, actives raise or lower the signal
Procedure, shortened: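 Steps: transfect HepG2 with multiple reporter units; treat compound 24 h; isolate RNA, DNase-treat, reverse-transcribe; PCR-amplify, label with 6-FAM, digest with HpaI; separate by capillary electrophoresis. Activity fitted both directions versus DMSO.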

[8] = biological target: Hepatocyte nuclear factor 3-beta (Homo sapiens) (UniProt Q9Y261); experiment: ATG_FoxA2_CIS: Attagene CIS-FACTORIAL HepG2 Assay for human Forkhead box A2 (FOXA2) (AID 2282942); conditions: HepG2 cis-reporter transcription factor activity, 24 h; actives raise or lower the signal
Sequence of Hepatocyte nuclear factor 3-beta (Homo sapiens) (Q9Y261 whole entry, looked up, the tested form may be a part): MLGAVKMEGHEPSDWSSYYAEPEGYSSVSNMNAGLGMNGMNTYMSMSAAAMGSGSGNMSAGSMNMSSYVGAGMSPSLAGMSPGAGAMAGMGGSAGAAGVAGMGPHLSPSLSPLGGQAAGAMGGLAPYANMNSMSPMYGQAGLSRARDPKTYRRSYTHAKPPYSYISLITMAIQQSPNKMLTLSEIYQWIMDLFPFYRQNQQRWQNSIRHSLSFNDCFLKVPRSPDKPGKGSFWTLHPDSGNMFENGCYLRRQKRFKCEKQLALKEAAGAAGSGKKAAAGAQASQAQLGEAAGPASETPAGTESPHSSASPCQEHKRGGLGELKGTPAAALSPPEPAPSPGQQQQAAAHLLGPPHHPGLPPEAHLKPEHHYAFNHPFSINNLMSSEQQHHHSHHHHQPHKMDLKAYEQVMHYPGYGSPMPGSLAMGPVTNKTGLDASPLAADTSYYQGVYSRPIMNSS
Procedure, shortened: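 Fluorescence signal of reporter cDNA fragments, separated by capillary electrophoresis, reflects endogenous transcription factor activity in transfected HepG2 after 24 h. Both increases and decreases fitted against DMSO.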

[9] = ATG_FoxO_CIS: Attagene CIS-FACTORIAL HepG2 Assay for human Forkhead box O (FoxO) (AID 2282943); conditions: HepG2 Attagene cis-reporter, FoxO element, mRNA; actives raise or lower the signal
Procedure, shortened: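 Transfected HepG2 reporter cells exposed to test chemical for 24 h; reporter RNA measured by reverse transcription, PCR and fluorescent capillary electrophoresis; curves fitted for increases and decreases against DMSO.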

[10] = ATG_GATA_CIS: Attagene CIS-FACTORIAL HepG2 Assay for human GATA Binding Protein (AID 2282944); conditions: HepG2 GATA cis-element reporter, Attagene multiplex mRNA; actives raise or lower the signal
Procedure, shortened: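 Read-out: fluorescent reporter mRNA fragments resolved by capillary electrophoresis after RT-PCR. Human liver HepG2 cells carried transiently transfected cis-regulated reporter constructs; chemicals incubated 24 h; gain or loss of signal fitted relative to DMSO.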

[11] = ATG_GLI_CIS: Attagene CIS-FACTORIAL HepG2 Assay for human Zinc Finger Protein GLI1 (AID 2282945); conditions: HepG2, Attagene cis-factorial reporter mRNA, GLI element; actives raise or lower the signal
Procedure, shortened: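 Transiently transfected HepG2 cells report endogenous transcription factor activity via cis-element-driven reporter units. After 24 h compound exposure, reporter mRNA was measured by RT-PCR with capillary electrophoresis; bidirectional fitting against DMSO baseline.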

[12] = ATG_GRE_CIS: Attagene CIS-FACTORIAL HepG2 Assay for human Glucocorticoid Response Elements (GRE) (AID 2282947); conditions: HepG2 GRE cis-reporter, Attagene multiplex mRNA; actives raise or lower the signal
Procedure, shortened: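 Transiently transfected HepG2 cells carrying GRE cis-reporter units (endogenous TF activity) dosed 24 h; reporter mRNA quantified by RT-PCR, 6-FAM labelling, HpaI digestion and capillary electrophoresis. Bidirectional fit versus DMSO baseline.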

[13] = ATG_ISRE_CIS: Attagene CIS-FACTORIAL HepG2 Assay for human Interferon Regulatory Factor 1 (IRF1) binding to an Interferon-Stimulated Response Element (ISRE) (AID 2282948); conditions: HepG2 ISRE cis-reporter (Attagene), mRNA transcription readout; actives raise or lower the signal
Procedure, shortened: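 Transfected HepG2 (multiple reporter transcription units, cis elements) dosed 24 h. RNA → oligo(dT) RT → PCR → 6-FAM primer extension → HpaI → CE. DMSO = negative control/baseline.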

[14] = ATG_M_32_CIS: Attagene CIS-FACTORIAL HepG2 Assay for M32 Transcription Factor (Internal Marker) (AID 2282949); conditions: HepG2 Attagene cis-factorial M32 reporter, mRNA; actives raise or lower the signal;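 further: background control marker of the multiplexed CIS panel rather than a real target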
Procedure, shortened: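 HepG2 cells transiently transfected with multiplexed cis-regulated reporter units, dosed 24 h. Reporter mRNA quantified by RT-PCR, 6-FAM labelling, HpaI digestion and capillary electrophoresis; bidirectional fit vs DMSO.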

[15] = ATG_M_06_CIS: Attagene CIS-FACTORIAL HepG2 Assay for M06 Transcription Factor (Internal Marker) (AID 2282950); conditions: HepG2 Attagene CIS-FACTORIAL M06 internal marker reporter; actives raise or lower the signal
Procedure, shortened: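 Terse: HepG2, transient MRTU transfection (FuGene 6), 24 h dosing; total RNA, oligo(dT) RT, PCR, FAM label, HpaI cut, capillary electrophoresis; bidirectional fit vs DMSO baseline; background-control endpoint.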

[16] = biological target: Heat shock factor protein 1 (Homo sapiens) (UniProt Q00613); experiment: ATG_HSE_CIS: Attagene CIS-FACTORIAL HepG2 Assay for human Heat Shock Transcription Factor 1 (HSE) (AID 2282953); conditions: HepG2 HSE cis-reporter, Attagene RNA transcription; actives raise or lower the signal
Sequence of Heat shock factor protein 1 (Homo sapiens) (Q00613 whole entry, looked up, the tested form may be a part): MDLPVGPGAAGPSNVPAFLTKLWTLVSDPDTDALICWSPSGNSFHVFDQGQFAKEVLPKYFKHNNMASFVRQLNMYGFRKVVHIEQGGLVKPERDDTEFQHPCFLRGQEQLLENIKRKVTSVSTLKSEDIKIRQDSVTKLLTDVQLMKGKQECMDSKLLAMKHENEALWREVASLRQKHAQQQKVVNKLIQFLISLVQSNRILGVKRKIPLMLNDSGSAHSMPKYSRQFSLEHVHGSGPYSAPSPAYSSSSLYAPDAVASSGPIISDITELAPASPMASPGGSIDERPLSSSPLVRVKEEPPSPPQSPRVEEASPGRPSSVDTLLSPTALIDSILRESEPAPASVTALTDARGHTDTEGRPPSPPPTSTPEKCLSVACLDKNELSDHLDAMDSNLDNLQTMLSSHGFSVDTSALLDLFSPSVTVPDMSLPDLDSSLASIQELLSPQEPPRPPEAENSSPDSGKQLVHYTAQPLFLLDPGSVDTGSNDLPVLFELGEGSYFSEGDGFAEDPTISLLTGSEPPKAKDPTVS
Procedure, shortened: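 Read-out: fluorescence of reporter-specific RT-PCR fragments separated by capillary electrophoresis. HepG2 carrying transfected cis-element reporter units; 24 h dosing; activity fitted in both directions relative to DMSO baseline.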

[17] = ATG_MRE_CIS: Attagene CIS-FACTORIAL HepG2 Assay for human Metal Responsive Element (MRE) (AID 2282954); conditions: HepG2 MRE cis-reporter transcription, Attagene multiplex; actives raise or lower the signal
Procedure, shortened: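 HepG2 cells transiently transfected with cis-element-driven reporter units; mRNA measured 24 h after dosing. Reporter transcripts quantified by RT-PCR, FAM labelling, HpaI digestion and capillary electrophoresis; bidirectional fit versus DMSO.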

[18] = biological target: Hypoxia-inducible factor 1-alpha (Homo sapiens) (UniProt Q16665); experiment: ATG_HIF1a_CIS: Attagene CIS-FACTORIAL HepG2 Assay for human Hypoxia Inducible Factor 1 (HIF1A) (AID 2282951); conditions: HepG2 Attagene cis-factorial HIF1a reporter transcription; actives raise or lower the signal
Sequence of Hypoxia-inducible factor 1-alpha (Homo sapiens) (Q16665 whole entry, looked up): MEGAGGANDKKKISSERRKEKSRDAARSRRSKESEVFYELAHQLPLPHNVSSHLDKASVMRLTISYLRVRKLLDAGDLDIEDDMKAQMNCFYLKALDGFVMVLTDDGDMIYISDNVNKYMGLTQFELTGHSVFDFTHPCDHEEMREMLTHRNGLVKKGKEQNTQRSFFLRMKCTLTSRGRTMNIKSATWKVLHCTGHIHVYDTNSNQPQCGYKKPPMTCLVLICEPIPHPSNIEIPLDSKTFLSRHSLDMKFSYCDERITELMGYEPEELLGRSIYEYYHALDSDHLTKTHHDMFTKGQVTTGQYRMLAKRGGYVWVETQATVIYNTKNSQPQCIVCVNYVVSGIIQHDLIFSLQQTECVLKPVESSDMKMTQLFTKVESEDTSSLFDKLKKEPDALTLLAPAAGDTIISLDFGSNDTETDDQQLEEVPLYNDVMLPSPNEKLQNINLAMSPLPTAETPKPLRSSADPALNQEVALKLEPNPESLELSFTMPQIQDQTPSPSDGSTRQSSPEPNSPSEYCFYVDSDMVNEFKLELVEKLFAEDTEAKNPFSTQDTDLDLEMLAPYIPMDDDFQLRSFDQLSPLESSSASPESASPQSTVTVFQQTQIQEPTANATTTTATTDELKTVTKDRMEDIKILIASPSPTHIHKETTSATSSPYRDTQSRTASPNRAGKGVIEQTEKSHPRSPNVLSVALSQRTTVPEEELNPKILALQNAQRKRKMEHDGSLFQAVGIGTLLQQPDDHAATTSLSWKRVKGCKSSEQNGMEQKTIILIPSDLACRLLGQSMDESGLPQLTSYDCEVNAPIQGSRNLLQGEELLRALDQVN
Procedure, shortened: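 Endogenous-TF cis reporter readout, human HepG2 cells, 24 h incubation; mRNA detected via RT-PCR and capillary electrophoresis fluorescence; DMSO-normalised bidirectional fitting.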

[19] = biological target: Hepatocyte nuclear factor 6 (Homo sapiens) (UniProt Q9UBC0); experiment: ATG_HNF6_CIS: Attagene CIS-FACTORIAL HepG2 Assay for human Hepatocyte Nuclear Factor 6 (HNF6) (AID 2282952); conditions: HepG2 Attagene cis-factorial HNF6 reporter transcription; actives raise or lower the signal
Sequence of Hepatocyte nuclear factor 6 (Homo sapiens) (Q9UBC0 whole entry, looked up, the tested form may be a part): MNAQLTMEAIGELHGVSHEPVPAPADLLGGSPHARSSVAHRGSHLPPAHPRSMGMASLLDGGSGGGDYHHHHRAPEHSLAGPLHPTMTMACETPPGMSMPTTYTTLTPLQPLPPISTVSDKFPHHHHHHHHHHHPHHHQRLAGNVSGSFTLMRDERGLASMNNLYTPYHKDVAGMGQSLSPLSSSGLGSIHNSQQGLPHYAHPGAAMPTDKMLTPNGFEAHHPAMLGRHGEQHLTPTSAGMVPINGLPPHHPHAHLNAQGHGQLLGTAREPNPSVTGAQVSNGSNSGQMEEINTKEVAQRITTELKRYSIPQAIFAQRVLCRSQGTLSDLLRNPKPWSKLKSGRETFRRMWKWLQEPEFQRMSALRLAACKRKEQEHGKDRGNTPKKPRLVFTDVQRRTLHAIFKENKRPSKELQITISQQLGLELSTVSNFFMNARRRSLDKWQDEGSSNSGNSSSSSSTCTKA
Procedure, shortened: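 Reporter mRNA induction or loss in HepG2 after 24 h exposure; transient cis-MRTU transfection; fragments quantified by capillary electrophoresis; bidirectional analysis, DMSO as negative control.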

Measured: AC50

Cc1ccncc1
not listed: [18] | [19]
inactive: all other assays above

CCO[Si](CC)(OCC)OCC
not listed: [12] | [19]
inactive: all other assays above

Nc1cc([N+](=O)[O-])ccc1C(=O)O
active: [16] 75 µM | [17] 71 µM
not listed: [12] | [18] | [19]
inactive: all other assays above

O=C(O)c1cc2ccccc2cc1O
not listed: [15] | [16] | [18]
inactive: all other assays above

OCCN1CCOCC1
active: [6] 21.4 µM
not listed: [12]
inactive: all other assays above

CCC(C)C1CCCCC1=O (stereo not drawn)
not listed: [12]
inactive: all other assays above

Cc1cccc(O)c1
not listed: [10] | [16] | [18]
inactive: all other assays above

CC(C)(O)C(=O)c1ccc(OCCO)cc1
not listed: [8]
inactive: all other assays above

CC(=O)Oc1c(C)c(C)c2c(c1C)CC[C@@](C)(CCC[C@H](C)CCC[C@H](C)CCCC(C)C)O2
not listed: [10] | [12]
inactive: all other assays above

CCNC(=S)NCC
not listed: [12] | [15] | [17] | [19]
inactive: all other assays above

CCCCCCCCOC(C)=O
not listed: [10] | [12] | [19]
inactive: all other assays above

CC(C)N(c1ccccc1)C(C)C
not listed: [10] | [14]
inactive: all other assays above

CC(=O)N(C)C
not listed: [10] | [19]
inactive: all other assays above

CCCCCCCCCC(=O)OCC
not listed: [10] | [12]
inactive: all other assays above

CC(C)Cc1ccccc1
not listed: [8]
inactive: all other assays above

C=C(C)C(=O)OCCOCCOC(=O)C(=C)C
not listed: [12] | [14] | [17] | [18]
inactive: all other assays above
